# Active and inactive are the calls of the source. Unless noted, the rule behind the calls is not given here.
# How the values were obtained:
# [1] = tested on: Wnt5a (protein binding on small-molecule microarray); experiment: Wnt5a binders on small-molecule microarray, primary screen, biophysical, 635/667 nm fluorescence (AID 1142); settings: 635 nm fluorescence, higher = more signal;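 note: fluorescence read at 667 nm with signal to noise per printed feature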
# [2] = cell viability in Huh7 cells, primary screen, cytotoxicity control for HCV replication inhibitor project, CellTiter-Glo luminescence, basal, 48 h (AID 1143); settings: Huh7 HCV replicon, higher = more signal, called active from +8 up or from −8 down;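 note: Huh7 hepatoma cells carrying a hepatitis C replication reporter with no stimulus; test concentration not given here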
# [3] = P. aeruginosa biofilm formation inhibitors, primary screen, PAO1 strain, BacTiter-Glo luminescence, LB-PBS (AID 1144); settings: 12 h, higher = more signal
# [4] = CREB reporter modulators without forskolin, primary screen, cell-based, PC12, CRE-LacZ reporter, unstimulated (AID 1145); settings: no forskolin, luminescence, 4.5 h, higher = more signal, called active from +8 up or from −8 down
# [5] = CREB reporter modulators under forskolin, primary screen, cell-based, PC12, CRE-LacZ reporter, forskolin-stimulated (AID 1146); settings: luminescence, 4.5 h, higher = more signal, called active from +8 up or from −8 down;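 note: PC12 cells with 6xCRE LacZ reporter stimulated by forskolin 10 µM; beta-galactosidase reporter signal reflecting CREB driven transcription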
# [6] = target: Streptavidin (Streptomyces avidinii) (UniProt P22629); experiment: streptavidin binders on small-molecule microarray, primary screen, artefact control for SMM compound annotation, biophysical, 635/667 nm fluorescence (AID 1147); settings: streptavidin binding, higher = more signal;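 note: signal reflects streptavidin binding to arrayed compounds as a control protein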
# [7] = small-molecule binders of probe aInhba, primary screen, biochemical, small-molecule microarray, 635/667 nm fluorescence (AID 1148); settings: higher = more signal;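 note: score merges 667nm spot fluorescence with signal-to-noise for antibody binding to printed compounds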
# [8] = target: Torsin-1A (Homo sapiens) (UniProt O14656); experiment: torsin A binders from cell lysate, primary screen, small-molecule microarray, wild-type, 635/667 nm (AID 1149); settings: COS7 hTOR1A-WT lysate, 635 nm fluorescence, higher = more signal
# [9] = target: Torsin-1A (Homo sapiens) (UniProt O14656); experiment: small-molecule binders of mutant TOR1A in lysate, primary screen, cell lysate, small-molecule microarray, COS7 lysate, 635/667 nm fluorescence (AID 1150); settings: COS7 hTOR1A mutant lysate, 635 nm fluorescence, higher = more signal;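 note: score pools 667 nm emission and signal to noise measuring lysate protein binding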
# [10] = tested on: Sonic hedgehog protein (Shh); experiment: small-molecule binders of Shh protein, primary screen, biochemical, small-molecule microarray, 635/667 nm fluorescence (AID 1151); settings: small-molecule microarray binding, 635 nm fluorescence; higher = more signal;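 note: Shh protein binding to compounds spotted on small-molecule microarray slides; score combines spot fluorescence intensity with signal-to-noise across triplicate slides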
# [11] = E. coli DRC41 culture turbidity changes, primary screen, E. coli filamentation inducer project, strain DRC41, OD650, 48 h (AID 1152);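 note: E. coli MC1000 strain DRC41 lacking acrAB efflux pump and sulA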; settings: E. coli DRC41 (acrAB sulA), higher = more signal, called active from +8 up or from −8 down
# [12] = small-molecule binders of probe aLefty1, primary screen, biochemical, small-molecule microarray, 635/667 nm fluorescence (AID 1153); settings: higher = more signal;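 note: score merges spot fluorescence with signal-to-noise ratio from the scanned slide images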
# [13] = PSAC antagonists in infected red cells, primary screen, cell-based, P. falciparum Indochina, OD700, 1 h (AID 1154); settings: P. falciparum Indochina infected RBC osmotic lysis, higher = more signal, called active from +8 up or from −8 down
# [14] = PSAC antagonists in infected red cells, primary screen, cell-based, P. falciparum Indochina, OD700, 2 h (AID 1155);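 note: lysis reports solute entry through the parasite surface anion channel PSAC; channel blockers reduce lysis of infected cells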; settings: P. falciparum Indochina infected erythrocytes, osmotic lysis OD700; higher = more signal, called active from +8 up or from −8 down
# [15] = osmotic lysis modulators in infected erythrocytes, primary screen, PSAC antagonist project, cell-based, P. falciparum Indochina, OD700, 3 h (AID 1156); settings: higher = more signal, called active from +8 up or from −8 down
# [16] = PSAC antagonists in infected red cells, primary screen, cell-based, P. falciparum Indochina, OD700, 18 h (AID 1157); settings: P. falciparum Indochina infected erythrocytes, osmotic lysis OD700, 18 h; higher = more signal, called active from +8 up or from −8 down
# [17] = modulators of S6 phosphorylation in cells, primary screen, cell-based, A549, cytoblot, luminescence, serum-stimulated (AID 1158); settings: A549 phospho-S6 cytoblot, 5 h, higher = more signal;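 note: serum-stimulated A549 lung adenocarcinoma cells; signal is phosphorylated S6 detected by cytoblot immunostaining with HRP secondary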
# [18] = target: NADPH oxidase 2 (Homo sapiens) (UniProt P04839); experiment: NOX2-dependent H2O2 signal modulators, primary screen, NOX inhibitor project, cell-based, HEK293-NOX2, PMA-stimulated, Amplex Red fluorescence (AID 1159); settings: 45 min, higher = more signal, called active from +8 up or from −8 down; note: test concentration not given here
# [19] = target: NADPH oxidase 4 (Homo sapiens) (UniProt Q9NPH5); experiment: NOX4-dependent H2O2 signal modulators, primary screen, NOX inhibitor project, cell-based, HEK293-NOX4, tetracycline-induced, Amplex Red fluorescence (AID 1160); settings: 45 min, higher = more signal, called active from +8 up or from −8 down
# [20] = target: NADPH oxidase 5 (Homo sapiens) (UniProt Q96PH1); experiment: NOX5-dependent H2O2 signal modulators, primary screen, NOX inhibitor project, cell-based, HEK293-NOX5, Amplex Red fluorescence (AID 1161); settings: HEK293-NOX5, ionomycin, 45 min, higher = more signal
# NADPH oxidase 5 (Homo sapiens), sequence (Q96PH1 whole entry, looked up): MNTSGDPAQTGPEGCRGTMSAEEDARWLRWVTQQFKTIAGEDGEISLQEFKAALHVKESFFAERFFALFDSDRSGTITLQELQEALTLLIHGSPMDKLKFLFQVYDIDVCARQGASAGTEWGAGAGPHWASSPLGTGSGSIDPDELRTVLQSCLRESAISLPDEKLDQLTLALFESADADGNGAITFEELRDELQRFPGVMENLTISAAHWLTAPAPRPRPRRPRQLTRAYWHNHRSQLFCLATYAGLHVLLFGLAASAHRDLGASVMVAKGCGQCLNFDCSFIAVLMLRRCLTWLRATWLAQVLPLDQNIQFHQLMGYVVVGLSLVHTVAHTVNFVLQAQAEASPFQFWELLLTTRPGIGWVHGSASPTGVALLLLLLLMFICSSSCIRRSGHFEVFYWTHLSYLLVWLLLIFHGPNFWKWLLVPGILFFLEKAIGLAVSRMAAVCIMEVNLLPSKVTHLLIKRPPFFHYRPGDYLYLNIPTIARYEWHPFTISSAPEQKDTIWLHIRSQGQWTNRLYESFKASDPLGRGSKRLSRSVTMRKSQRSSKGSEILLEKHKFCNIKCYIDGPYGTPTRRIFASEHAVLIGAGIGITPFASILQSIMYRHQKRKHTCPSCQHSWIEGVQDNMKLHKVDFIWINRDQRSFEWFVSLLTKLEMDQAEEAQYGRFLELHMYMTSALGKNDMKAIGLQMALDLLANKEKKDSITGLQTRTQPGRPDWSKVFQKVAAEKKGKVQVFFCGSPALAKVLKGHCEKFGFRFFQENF
# NADPH oxidase 4 (Homo sapiens), sequence (Q9NPH5 whole entry, looked up): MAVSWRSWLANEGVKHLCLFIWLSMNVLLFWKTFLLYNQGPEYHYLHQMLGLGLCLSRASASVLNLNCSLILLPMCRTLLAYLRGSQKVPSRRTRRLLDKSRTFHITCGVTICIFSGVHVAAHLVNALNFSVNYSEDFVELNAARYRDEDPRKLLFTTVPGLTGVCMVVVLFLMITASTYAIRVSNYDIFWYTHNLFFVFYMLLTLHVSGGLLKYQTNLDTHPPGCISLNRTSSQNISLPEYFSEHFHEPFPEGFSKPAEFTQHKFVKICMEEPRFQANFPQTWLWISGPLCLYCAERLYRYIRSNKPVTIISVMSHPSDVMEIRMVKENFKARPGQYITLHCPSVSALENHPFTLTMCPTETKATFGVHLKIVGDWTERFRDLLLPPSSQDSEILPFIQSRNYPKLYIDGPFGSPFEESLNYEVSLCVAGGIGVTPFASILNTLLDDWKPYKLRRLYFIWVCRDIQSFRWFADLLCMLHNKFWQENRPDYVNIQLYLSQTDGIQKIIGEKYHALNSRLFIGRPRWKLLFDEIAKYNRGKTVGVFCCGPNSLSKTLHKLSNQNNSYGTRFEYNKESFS
# Streptavidin (Streptomyces avidinii), sequence (P22629 whole entry, looked up): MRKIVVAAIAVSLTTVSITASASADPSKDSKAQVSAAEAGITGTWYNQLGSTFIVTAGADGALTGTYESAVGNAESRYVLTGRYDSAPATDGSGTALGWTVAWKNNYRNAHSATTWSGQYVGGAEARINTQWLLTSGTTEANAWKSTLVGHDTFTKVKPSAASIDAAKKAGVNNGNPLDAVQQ
# NADPH oxidase 2 (Homo sapiens), sequence (P04839 whole entry, looked up): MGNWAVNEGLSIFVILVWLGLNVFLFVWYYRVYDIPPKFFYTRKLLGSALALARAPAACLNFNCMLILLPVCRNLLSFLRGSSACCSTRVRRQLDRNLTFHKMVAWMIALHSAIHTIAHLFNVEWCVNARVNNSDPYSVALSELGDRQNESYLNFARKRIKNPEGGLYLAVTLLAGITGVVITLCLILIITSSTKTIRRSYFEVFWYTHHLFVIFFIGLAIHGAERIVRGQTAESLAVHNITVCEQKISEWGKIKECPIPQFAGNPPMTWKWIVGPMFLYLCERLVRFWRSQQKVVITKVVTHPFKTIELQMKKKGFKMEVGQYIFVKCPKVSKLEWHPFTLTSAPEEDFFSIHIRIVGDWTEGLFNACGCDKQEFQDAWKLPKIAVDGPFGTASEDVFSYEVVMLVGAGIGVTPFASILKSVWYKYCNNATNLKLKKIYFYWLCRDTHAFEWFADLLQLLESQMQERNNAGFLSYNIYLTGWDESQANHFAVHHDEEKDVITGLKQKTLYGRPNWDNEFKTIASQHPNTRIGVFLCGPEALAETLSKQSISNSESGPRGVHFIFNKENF
# Torsin-1A (Homo sapiens), sequence (O14656 whole entry, looked up): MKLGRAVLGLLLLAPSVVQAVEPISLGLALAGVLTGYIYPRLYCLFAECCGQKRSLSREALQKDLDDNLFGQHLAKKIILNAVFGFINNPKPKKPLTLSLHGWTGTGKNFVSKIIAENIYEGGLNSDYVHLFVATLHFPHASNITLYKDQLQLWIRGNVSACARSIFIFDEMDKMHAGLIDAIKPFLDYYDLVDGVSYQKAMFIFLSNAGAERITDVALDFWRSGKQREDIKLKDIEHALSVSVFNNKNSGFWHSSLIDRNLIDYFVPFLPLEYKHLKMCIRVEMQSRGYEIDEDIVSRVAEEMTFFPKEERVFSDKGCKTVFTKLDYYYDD
SMILES,composite z-score [1],z-score [2],z-score [3],z-score [4],z-score [5],composite z-score [6],composite z-score [7],composite z-score [8],composite z-score [9],composite z-score [10],z-score [11],composite z-score [12],z-score [13],z-score [14],z-score [15],z-score [16],z-score [17],z-score [18],z-score [19],z-score [20]
COC(=O)[C@@]1(Cc2ccc(F)cc2)[C@H]2c3cc(C(=O)N4CCCC4)n(Cc4cc(F)cc5c4OCOC5)c3C[C@H]2CN1C(=O)c1ccccc1,0.547,-3.39 (inactive),0.403 (inactive),-0.372 (inactive),0.755 (inactive),1.57,0.328,-0.659,-0.212,0.229,-2.25 (inactive),0.617,3.29 (inactive),0.273 (inactive),3.36 (inactive),0.886 (inactive),0.0568,-0.332 (inactive),0.115 (inactive),0.853
CC(=O)OCC1C2CC[C@H]3C(OCc4ccc(F)cc4C(F)(F)F)OC[C@]4(C)[C@H]3C2=C(CN4C(=O)OC(C)(C)C)[C@H](C)C1COC(C)=O (stereo not given in full),1.21,-1.87 (inactive),-0.212 (inactive),0.0075 (inactive),1.85 (inactive),1.16,0.196,-0.172,1.67,-1.24,-2.4 (inactive),0.498,1.07 (inactive),0.678 (inactive),1.04 (inactive),0.593 (inactive),-0.239,-0.896 (inactive),-2.29 (inactive),-1.51
COc1ccc([Si](C)(C)[C@H]2[C@H](CC(=O)N3Cc4ccccc4C[C@H]3CO)O[C@@]3(C(=O)N(c4ccccc4)c4ccccc43)[C@@H]2C)cc1,0.479,-5.64 (inactive),0.449 (inactive),3.6 (inactive),-1.16 (inactive),0.968,0.0342,1.57,0.862,2.04,0.968 (inactive),0.701,11.9 (active),2.16 (inactive),1.24 (inactive),1.09 (inactive),1.35,-1.56 (inactive),-0.499 (inactive),-2.51
CCCCC(O)C1C=CC2C(=O)N(c3ccccc3)C(=O)C2N1Nc1ccccc1 (stereo not given),-0.152,0.564 (inactive),-0.279 (inactive),0.257 (inactive),0.875 (inactive),0.682,0.0278,-0.0483,0.0691,-1.35,-0.274 (inactive),0.139,4.52 (inactive),0.786 (inactive),-0.196 (inactive),1.17 (inactive),-0.439,-1.17 (inactive),-2.93 (inactive),-2.06
[N-]=[N+]=Nc1ccccc1[C@H]1OC(c2ccc(OCCCO)cc2)=N[C@@]1(Cc1ccccc1)C(=O)NCC(O)CO (stereo not given in full),0.96,-2.87 (inactive),-0.48 (inactive),-1.49 (inactive),-1.2 (inactive),0.211,0.121,0.36,0.807,-1.32,0.348 (inactive),0.425,33.6 (active),30.4 (active),0.849 (inactive),8.56 (active),-0.0737,-0.455 (inactive),1.67 (inactive),1.31
CN(C)C(=O)[C@]1(Cc2ccccc2)N=C(c2ccc(OCCCO)cc2)O[C@@H]1c1ccccc1CN=[N+]=[N-],0.552,-3.95 (inactive),-0.754 (inactive),-0.655 (inactive),2.45 (inactive),1.34,0.136,1.12,0.737,0.0325,0.631 (inactive),0.313,27.3 (active),17.5 (active),1.11 (inactive),2.14 (inactive),0.0358,-3.22 (inactive),-0.846 (inactive),-1.24
OCCCC1=CC(c2ccc(CN3CCCC3)cc2)N(Cc2cccc(OC(F)(F)F)c2)CC1 (stereo not given),-0.131,-9.01 (active),0.697 (inactive),-0.0884 (inactive),0.593 (inactive),-0.69,-0.0791,0.265,-0.165,0.365,-2.64 (inactive),0.286,3.61 (inactive),0.935 (inactive),0.524 (inactive),0.749 (inactive),-0.791,-5.61 (inactive),-2.06 (inactive),-2.16
COc1ccc([Si](C)(C)[C@H]2[C@H](CCO)O[C@@]3(C(=O)N(Cc4ccc(NC(=O)[C@H](C)O)cc4)c4ccccc43)[C@@H]2C)cc1,0.185,-8.05 (active),-0.159 (inactive),5 (inactive),-1.71 (inactive),0.674,-0.0405,0.189,0.753,0.785,0.0546 (inactive),-0.0984,29.9 (active),25.8 (active),2.52 (inactive),2.46 (inactive),1.27,0.25 (inactive),1.39 (inactive),-0.66
CO[C@H]1O[C@H](CO)[C@@H](OC(=O)Nc2ccccc2-c2ccccc2)[C@H](OC(=O)Nc2ccccc2)[C@H]1OC(=O)Nc1ccccc1,1.32,-3.8 (inactive),-0.589 (inactive),-0.254 (inactive),-2.07 (inactive),0.29,0.122,0.616,1.6,1.1,0.299 (inactive),0.0405,2.62 (inactive),0.772 (inactive),0.375 (inactive),0.521 (inactive),0.144,-1.62 (inactive),-1.72 (inactive),-1.4
CC1CC/C=C\[C@H]2OC34C=CCN(Cn5nnc6ccccc65)C(=O)[C@H]3N(CCCCCCO)C(=O)[C@@H]4C2C(=O)O1 (stereo not given in full),-0.755,0.835 (inactive),-1.18 (inactive),-0.0859 (inactive),0.19 (inactive),-0.399,-0.12,-1.51,-1.11,-0.415,0.699 (inactive),0.0999,0.59 (inactive),-0.139 (inactive),-0.248 (inactive),0.527 (inactive),1.2,1.02 (inactive),0.515 (inactive),2.37
CCOC(=O)C1=CC[C@@H](c2ccccc2)N(S(=O)(=O)c2ccc(C)cc2)[C@H]1c1ccccc1I,0.296,-2.69 (inactive),0.366 (inactive),0.566 (inactive),-0.226 (inactive),0.864,0.849,-0.315,0.507,0.239,-0.801 (inactive),1.24,1.18 (inactive),0.948 (inactive),-0.597 (inactive),0.631 (inactive),-0.94,0.62 (inactive),0.205 (inactive),0.721
COC(=O)[C@@]1(Cc2ccc(OC)cc2)[C@H]2c3cc(C(=O)N(C)C)[nH]c3C[C@H]2CN1C(=O)c1ccccc1,0.117,0.244 (inactive),0.857 (inactive),0.383 (inactive),-0.289 (inactive),0.226,-0.0645,-0.209,-0.369,-0.814,-0.439 (inactive),-0.0969,5.74 (inactive),0.806 (inactive),0.395 (inactive),0.764 (inactive),-0.38,0.371 (inactive),0.602 (inactive),-1.58
COCCOC(=O)N1C(=O)[C@@]2(c3cc(C#CCC(C(=O)OC)C(=O)OC)ccc31)[C@H](c1ccc(O)cc1)N1[C@H](c3ccccc3)[C@H](c3ccccc3)OC(=O)[C@H]1[C@@H]2C(=O)Nc1nc2ccccc2s1,0.553,-1.48 (inactive),0.164 (inactive),-0.195 (inactive),-0.521 (inactive),0.633,0.221,0.533,0.479,1.77,0.306 (inactive),0.251,2.75 (inactive),0.666 (inactive),0.34 (inactive),0.802 (inactive),-0.286,1.1 (inactive),-1.09 (inactive),0.698
O=C1C2C=CC(C(O)c3cccs3)N(Nc3ccc([N+](=O)[O-])cc3)C2C(=O)N1c1ccccc1 (stereo not given),0.0001,0.0886 (inactive),0.461 (inactive),-0.685 (inactive),-0.275 (inactive),0.46,-0.0791,-0.236,0.303,-0.441,-0.46 (inactive),-0.105,8.61 (active),1.43 (inactive),1.75 (inactive),0.753 (inactive),-0.772,-0.437 (inactive),-2.75 (inactive),-1.55
Cc1ccc(F)cc1S(=O)(=O)N[C@H]1CCN(Cc2ccc(OC(C)C)cc2)C1,-0.223,-3.11 (inactive),0.434 (inactive),1.4 (inactive),-0.592 (inactive),-0.48,-0.0963,0.149,-0.0115,1.75,-4.19 (inactive),-0.241,2.31 (inactive),0.709 (inactive),0.183 (inactive),0.526 (inactive),-0.227,-1.11 (inactive),-0.777 (inactive),-2.37
CN(C)c1ccc(C(O)C2C=CC3C(=O)N(Cc4ccccc4)C(=O)C3N2n2cnnc2)cc1 (stereo not given),-0.347,0.166 (inactive),-1.85 (inactive),-1.09 (inactive),-0.607 (inactive),0.143,-0.149,0.131,-0.243,-0.11,1.3 (inactive),-0.115,0.0651 (inactive),-0.318 (inactive),0.747 (inactive),-0.553 (inactive),1.02,0.683 (inactive),-0.524 (inactive),0.36
COCCn1c(C(=O)N(C)C)cc2c1C[C@H]1CN(C(=O)c3ccccc3)[C@@](Cc3ccc(OC)cc3)(C(=O)OC)[C@@H]21,0.198,-1.27 (inactive),0.491 (inactive),0.776 (inactive),0.0711 (inactive),0.572,-0.0237,0.236,1.11,-0.472,-1.18 (inactive),0.256,5.82 (inactive),0.846 (inactive),1.36 (inactive),1.23 (inactive),-0.164,0.556 (inactive),1.43 (inactive),1.24

# — PubChem BioAssay
